Assay outcomes deposited in PubChem by National Center for Advancing Translational Sciences (NCATS).
HepG2 tox – HepG2 cytotoxicity, counter-screen for TGF-b inhibitors; HepG2 CAGA-GFP viability, ATP luminescence, 18 h; Potency, µM (titrated, usually from 46.1 µM), for inactives: top-dose activity change, negative = cytotoxicity, most hits filed as cytotoxic; 410,000 tested, 0.76% active; AID 588856
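HepG2 CAGA-GFP cells (1000/well, DMEM with 1% FBS) received compound, then TGF-beta at 500 pg/mL final, and were incubated 18 hours at 37 degrees C. Viability was read by CellTiter-Glo luminescence. Media-only wells were set as complete cell-killing and DMSO as no toxicity.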
DT40 TDP1 no CPT – qHTS for Inhibitors of human tyrosyl-DNA phosphodiesterase 1 (TDP1): qHTS in cells in absence of CPT; DT40 Tdp1-/- hTDP1 cells, no CPT, ATP luminescence, 48 h; Potency, µM (series often up to 46.2 µM), for the others: at the top dose activity change, negative = growth inhibition, actives largely listed as inhibitors; 420,000 tested, 15% active; AID 686978, 2013; note: % is set by controls: 0 for no effect and ±100 for the full control effect; nearly all actives have a fitted effect of over 55% in size
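Cells were dispensed at 400 per well, compounds added by pin tool, plates incubated ≥48 hr at 37 °C, then CellTiter-Glo added for 30 min at room temperature before luminescence reading. Line: DT40 Tdp1-/- complemented with hTDP1; camptothecin omitted.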
TGFb SMAD3 inh – TGF-b pathway inhibition | HepG2 CAGA-GFP TGF-b/SMAD3 reporter, GFP fluorescence, 18 h; TGF-beta stimulated, 500 pg/mL final | Potency, µM (titrated, usually from 46.1 µM), inactives show top-dose activity, negative = inhibition, usual class: inhibitors | 410,000 tested, 1.2% active; note: % is set by controls: 0 for no effect and ±100 for the full control effect; nearly all actives have a fitted effect of over 65% in size
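First, reporter cells (HEPG2 CAGA-GFP) rested 2 h at 37 degrees C. Next, compounds were pinned in and TGF-beta added to 500 pg/mL final. After 18 h, GFP was imaged per cell and summed per well.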
ATXN2 expr inh – inhibitors of ATXN2 expression. HEK-293 ATXN2-luciferase reporter, luminescence, 24 h. AID 1745845. 360,000 tested, 0.72% active. Potency, µM (top dose mostly 57 µM), for inactives: at the highest dose activity change, negative = inhibition, actives largely listed as inhibitors; note: % is set by controls: 0 for no effect and ±100 for the full control effect; nearly all actives have a fitted effect of over 55% in size
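ATXN2-luciferase reporter cells (luciferase flanked by upstream and downstream ATXN2 gene portions) were treated 24 h at 37 °C with compounds at up to 57 uM. SteadyGlo luminescence gave expression; GF-AFC fluorescence gave viability.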
ATXN viability – viability counter-screen for ATXN expression inhibitors. 400,000 tested, 0.49% active. S2 cells (HEK-293 line with an ATXN2-luciferase reporter) viability, CellTiter-Fluor protease fluorescence, 24 h. Potency, µM (series often up to 56.7 µM), actives largely listed as cytotoxic; note: nearly all actives have a fitted effect of over 40% in size
TDP1 cell CPT – DT40-hTDP1 cell growth loss with CPT; chicken DT40 Tdp1-/-;hTDP1 cells + 20 nM CPT, ATP luminescence, 48 h; 420,000 tested, 12% active; Potency, µM (doses to about 46.2 µM), for the others: at the top dose activity change, negative = growth inhibition, actives largely listed as inhibitors; AID 686979; note: % is set by controls: 0 for no effect and ±100 for the full control effect; nearly all actives have a fitted effect of over 55% in size
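Chicken DT40 Tdp1-/- cells stably complemented with human TDP1 were seeded at 400 cells/well in medium containing 20 nM camptothecin, exposed to pin-transferred compounds, and grown at 37 °C for at least 48 hr. Viability was read as ATP luminescence.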
Active calls of the source: *; i = inactive; ? = inconclusive; . = no result shown; [ ] = remark or other dose. Shown are actives, neighbours in structure and some others; about 17% of the full set was active somewhere. Calls come from the whole dose curve; as a rule, active = well fitted curve in the direction sought with a large enough effect; inconclusive = small, poorly fitted or top-dose-only effect, or another doubt; inactive = no such curve, though single readings can be large; an effect the other way counts as inactive or inconclusive. Potency is the fitted concentration of half-maximal effect.

SMILES | HepG2 tox | DT40 TDP1 no CPT | TGFb SMAD3 inh | ATXN2 expr inh | ATXN viability | TDP1 cell CPT
O=C(Nc1nnc(S(=O)(=O)N2CCCc3ccccc32)s1)c1cccc(Cl)c1 | -40.0% | 18.4µM* | ? | -3.4% | ? | ?
CCC(C)c1ccc2oc(-c3ccc(NC(=O)Cn4cnc5c(=O)n(C)c(=O)n(C)c54)cc3)nc2c1 (stereo not given) | 2.4% | 14.6µM* | 11.4% | 8.3% | ? | 20.6µM*
O=C(NCc1ccccc1F)Nc1ccc([N+](=O)[O-])cc1 | -8.3% | 25.9µM* | 2.4% | -11.2% | i | ?
Cc1nn(Cc2ccc(F)cc2)c(C)c1NC(=O)c1cc(-c2ccc3c(c2)OCO3)on1 | -13.3% | 13µM* | 17.6% | -15.0% | i | ?
COc1cc(/C=C/C=C2/CC/C(=C/C=C/c3ccc(O)c(OC)c3)C2=O)ccc1O | -61.4% | 2.59µM* | ? | ? | . | 2.31µM*
O=C(C1CCCN(c2ncnc3c2nc2n3CCCCC2)C1)N1CCN(c2ccccc2)CC1 (stereo not given) | -3.1% | 2.06µM* | 4.2% | . | i | ?
CCOC(=O)c1ccc(NC(=O)C2CCCN(c3ncnc4onc(C)c34)C2)cc1 (stereo not given) | -27.5% | 14.6µM* | -15.8% | ? | ? | 13µM*
O=S(=O)(NCc1ccc(F)cc1)c1ccc(-n2cnnn2)cc1 | -23.0% | ? | -2.4% | . | i | ?
COc1ccc(-n2c(O)c(/C=N/Nc3nc(C)cc(C)n3)c3ccccc3c2=O)cc1OC | -14.2% | ? | ? | ? | i | ?
COc1ccc(NC(=S)N2CCCN(Cc3cccc(Cl)c3)C2)cc1 | -3.4% | 16.4µM* | -7.9% | -15.9% | i | ?
CN(C)c1ccc(CNC(=O)c2ccccc2NC(=O)c2nsc3ccccc23)cc1 | -0.4% | 13µM* | 0.0% | 8.1% | i | 16.4µM*
O=C(Cc1ccc(Br)cc1)Nc1cccc(S(=O)(=O)N2CCOCC2)c1 | -14.4% | -23.1% | -18.6% | -18.5% | i | -8.3%
Cc1ccc2nc3c(c(N)c2c1)CCN3c1ccccc1 | -31.1% | 18.4µM* | ? | -18.1% | i | 16.4µM*
CC(C)C1Cc2c(sc3ncnc(NN)c23)CO1 (stereo not given) | -31.9% | 11.6µM* | ? | -26.7% | . | 8.2µM*
O=C(Nc1nnc(-c2ccc(Cl)cc2)o1)c1cccc(N2C(=O)CCC2=O)c1 | -2.7% | -14.8% | -3.9% | 0.0% | i | -19.4%
COc1ccc(/C(C)=N/OCC(=O)N=Nc2c(O)[nH]c3ccc(Br)cc23)cc1 | -11.4% | 18.4µM* | -2.7% | -21.8% | ? | ?
O=C(CCl)N(CCCNC(=O)C(F)(F)F)c1ccc([N+](=O)[O-])cc1 | 15.8µM* | 6.51µM* | ? | -23.2% | ? | 2.59µM*
CC1CCN(S(=O)(=O)c2ccc3nc(N4CCN(c5ccc(F)cc5)CC4)ccc3c2)CC1 | 4.3% | -22.8% | 6.1% | 7.7% | i | -1.6%
Cc1cccc(C)c1NC(=O)c1ccc(OCc2c(C)noc2C)cc1 | -14.4% | 16.4µM* | 11.4% | . | i | ?
CCN(CC)S(=O)(=O)c1cc(C)c(C)cc1OCC(=O)NC1CCCC1 | -10.7% | 20.6µM* | 5.0% | 4.6% | i | 14.6µM*
CC(C)(C)C(=O)O/N=C(\N)Cc1ccc(-c2csnn2)cc1 | -0.8% | ? | 9.6% | -9.2% | i | ?
COc1cc(C#Cc2c(-c3cncn3C)n(C)c3ccc(-c4ccc5[nH]ccc5c4)cc23)cc(OC)c1 | -13.0% | ? | -6.5% | 5.0% | i | ?
COc1cc(NC(=O)[C@@H](NC(=O)N2CCn3c2nc2ccccc23)C(C)C)cc(OC)c1 | -2.7% | -12.8% | -0.5% | -10.3% | i | ?
Cc1cc(C)cc(C(=O)NCC(=O)N2CCN(C(c3ccccc3)c3ccccc3)CC2)c1 | 6.3% | 18.4µM* | -20.1% | ? | i | ?
COCCn1c(=O)c(-c2cccc(C#N)c2)nc2cnc(N3CCN(C)CC3)nc21 | . | 0.0% | . | . | . | -5.7%
SMILES | HepG2 tox | DT40 TDP1 no CPT | TGFb SMAD3 inh | ATXN2 expr inh | ATXN viability | TDP1 cell CPT
COc1ccc(CNc2nc(-c3ccccc3OC)nc3ccccc23)c(OC)c1 | . | 9.2µM* | . | . | . | 23.1µM*
Cc1cc(/C=C2/SC(=S)N(c3cccc(Cl)c3)C2=O)c(C)n1-c1cccnc1 | -4.1% | 2.06µM* | ? | -1.9% | ? | 2.59µM*
CNC(=O)C1CCCN(c2nnc(C)c3c(C)n(-c4ccccc4)nc23)C1 (stereo not given) | 8.4% | -15.7% | 1.1% | . | . | -5.7%
CO[C@H]1[C@H](NC(=O)c2ccsc2)c2ccccc2C12CCN(Cc1cccn1-c1ccccn1)CC2 | . | -26.3% | . | . | ? | 9.9%[9.04 µM]
CCOc1ccc(CC(=O)Nc2c(C(=O)Nc3ccc(OC)cc3OC)oc3ccccc23)cc1 | -4.5% | ? | 4.5% | -5.6% | i | ?
Cc1ccccc1N(C)C(=O)C1CCCN(c2ncnc3c2nc2n3CCCCC2)C1 (stereo not given) | 3.8% | 23.1µM* | -0.7% | ? | i | ?
CCn1cc(S(=O)(=O)N2CCN(c3ccc(Cl)cc3)CC2)cn1 | -18.4% | -28.7% | -5.0% | 1.0% | i | ?
COc1cccc(C(=O)NNc2c3ccccc3nc3ccccc23)c1 | -9.1% | 11.6µM* | 5.5% | -16.1% | i | ?
c1ccc(C[n+]2cccc(-c3ccccc3)c2)cc1 | -25.7% | 8.2µM* | -37.5% | -10.8% | i | 8.2µM*
CCc1ccccc1OCC(=O)Nc1cccc(S(=O)(=O)NC2=NCCCCC2)c1 | -4.5% | ? | -13.4% | ? | i | 18.4µM*
